Reference: the supplement of paper PMC6555819

Key:
Experiment in all cases: PBM binding z-score (relative to random genomic background probes); higher = stronger binding; sequences stand for … in GC…GCGATTGACAGCGTAGAATGAAGG
[1] = tested on: FXR:RXRa (NR concentration 270 nM, RXRa partner concentration 90 nM)
How it was run: (§1)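 The probes on custom Agilent 4×180K protein-binding microarrays were double-stranded, with 34-nt variable regions bearing direct-repeat seeds, single-nucleotide variants, half-site ablations and random human genomic background sequences. Incubation lasted 1 h with ligand-free nuclear receptor dimers in PBS pH 7.4, 2% milk, 0.02% Triton X-100, 1 mM DTT, 0.2 mg/mL BSA and 0.4 mg/ml salmon testes DNA. Antibodies against each partner (one per run) detected bound dimers, and fluorescence scans were regression-normalized. Binding z-scores take the random background probes as reference.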

[2] = tested on: LXRa:RXRa (NR concentration 270 nM, RXRa partner concentration 90 nM)
How it was run: as §1

[3] = tested on: LXRa homodimer (NR concentration 270 nM)
How it was run: as §1

[4] = tested on: LXRb:RXRa (NR concentration 270 nM, RXRa partner concentration 90 nM)
How it was run: as §1

[5] = tested on: LXRb homodimer (NR concentration 270 nM)
How it was run: as §1

[6] = tested on: PPARa:RXRa (NR concentration 270 nM, RXRa partner concentration 90 nM)
How it was run: as §1

[7] = tested on: PPARg:RXRa (NR concentration 180 nM, RXRa partner concentration 90 nM)
How it was run: as §1

[8] = tested on: PPARg:RXRa 270nM:90nM, anti-RXR (NR concentration 270 nM, RXRa partner concentration 90 nM)
How it was run: as §1

[9] = tested on: PPARg:RXRa 30nM:10nM, anti-RXR (NR concentration 30 nM, RXRa partner concentration 10 nM)
How it was run: as §1

[10] = tested on: PPARg:RXRa 90nM:30nM, anti-RXR (NR concentration 90 nM, RXRa partner concentration 30 nM)
How it was run: as §1

**Q.** How did the PBM binding z-score [1] turn out when CATACAGGGTCAGCGAGGCCAGAGTAGGGACGGC was run?
**A.** The PBM binding z-score was 5.13.

**Q.** And the PBM binding z-score [2]?
**A.** The PBM binding z-score was 3.36.

**Q.** What about the PBM binding z-score [3] of the same sequence?
**A.** The PBM binding z-score was -0.392.

**Q.** What about the PBM binding z-score [4] of the same sequence?
**A.** Its PBM binding z-score is 2.27.

**Q.** What about the PBM binding z-score [5] of the same sequence?
**A.** Its PBM binding z-score is -0.0459.

**Q.** And the PBM binding z-score [6]?
**A.** Its PBM binding z-score is 5.

**Q.** What about the PBM binding z-score [7] of the same sequence?
**A.** The PBM binding z-score was 4.21.

**Q.** What about the PBM binding z-score [8] of the same sequence?
**A.** Its PBM binding z-score is 3.65.

**Q.** What about the PBM binding z-score [9] of the same sequence?
**A.** Its PBM binding z-score is 0.828.

**Q.** What about the PBM binding z-score [10] of the same sequence?
**A.** Its PBM binding z-score is 2.12.

**Q.** What does the source list for ATCTTTAGGTAAAGTTCAGTGAAAGATCGATAGA?
**A.** PBM binding z-score [1]: 0.994; PBM binding z-score [2]: 1.72; PBM binding z-score [3]: 1.25; PBM binding z-score [4]: 1.18; PBM binding z-score [5]: 0.781; PBM binding z-score [6]: 1.87; PBM binding z-score [7]: 2.25; PBM binding z-score [8]: 3.13; PBM binding z-score [9]: 1.43; PBM binding z-score [10]: 2.95

**Q.** What does the source list for TCATATTGGTAAACAGGTGAAAGTCCGTAAGTTA?
**A.** PBM binding z-score [1]: 1.17; PBM binding z-score [2]: 0.929; PBM binding z-score [3]: 0.49; PBM binding z-score [4]: 1.15; PBM binding z-score [5]: 0.247; PBM binding z-score [6]: 1.66; PBM binding z-score [7]: 0.821; PBM binding z-score [8]: 2.67; PBM binding z-score [9]: 4.04; PBM binding z-score [10]: 3.3

**Q.** What does the source list for ATCGAAAGGTCGGGAGGTGAGTATACAGAAAGGC?
**A.** PBM binding z-score [1]: 2.88; PBM binding z-score [2]: 2.4; PBM binding z-score [3]: 0.589; PBM binding z-score [4]: 2.36; PBM binding z-score [5]: 0.968; PBM binding z-score [6]: 3.64; PBM binding z-score [7]: 2.22; PBM binding z-score [8]: 2.42; PBM binding z-score [9]: 0.864; PBM binding z-score [10]: 1.44

**Q.** What does the source list for ATCTCAAGGTAAGACTCAGTTCAGTGAAGAACGC?
**A.** PBM binding z-score [1]: 0.749; PBM binding z-score [2]: 0.642; PBM binding z-score [3]: 0.594; PBM binding z-score [4]: 0.258; PBM binding z-score [5]: 0.655; PBM binding z-score [6]: 0.216; PBM binding z-score [7]: 0.033; PBM binding z-score [8]: 0.104; PBM binding z-score [9]: 0.217; PBM binding z-score [10]: 0.104

**Q.** TAGCCTAGGTCAGTCAGGGGCCAGTATAGAAAGC was tested. Which PBM binding z-score [1] did it give?
**A.** The PBM binding z-score was 1.42.

**Q.** And the PBM binding z-score [2]?
**A.** Its PBM binding z-score is 0.48.

**Q.** And the PBM binding z-score [3]?
**A.** The PBM binding z-score was -0.418.

**Q.** And the PBM binding z-score [4]?
**A.** Its PBM binding z-score is 0.85.

**Q.** What about the PBM binding z-score [5] of the same sequence?
**A.** Its PBM binding z-score is -0.405.

**Q.** What about the PBM binding z-score [6] of the same sequence?
**A.** Its PBM binding z-score is 1.46.

**Q.** And the PBM binding z-score [7]?
**A.** The PBM binding z-score was 0.583.

**Q.** And the PBM binding z-score [8]?
**A.** The PBM binding z-score was 1.04.

**Q.** What about the PBM binding z-score [9] of the same sequence?
**A.** The PBM binding z-score was -0.0718.

**Q.** What about the PBM binding z-score [10] of the same sequence?
**A.** Its PBM binding z-score is 0.829.

**Q.** Which PBM binding z-score [1] does the source give for AGAATGAGGTAAAGATCAGGGAAACAGAATACAT here?
**A.** The PBM binding z-score was 0.438.

**Q.** And the PBM binding z-score [2]?
**A.** The PBM binding z-score was 0.311.

**Q.** And the PBM binding z-score [3]?
**A.** Its PBM binding z-score is -0.176.

**Q.** What about the PBM binding z-score [4] of the same sequence?
**A.** The PBM binding z-score was 0.517.

**Q.** And the PBM binding z-score [5]?
**A.** The PBM binding z-score was -0.108.

**Q.** And the PBM binding z-score [6]?
**A.** The PBM binding z-score was 0.991.

**Q.** And the PBM binding z-score [7]?
**A.** Its PBM binding z-score is 2.

**Q.** And the PBM binding z-score [8]?
**A.** The PBM binding z-score was 2.05.

**Q.** And the PBM binding z-score [9]?
**A.** Its PBM binding z-score is 0.928.

**Q.** And the PBM binding z-score [10]?
**A.** The PBM binding z-score was 1.67.

**Q.** Which PBM binding z-score [1] does the source give for TCTTGTGGATCAAGCAGGTTAAGAAAGCCTGAGT here?
**A.** Its PBM binding z-score is 0.364.

**Q.** And the PBM binding z-score [2]?
**A.** The PBM binding z-score was 0.407.

**Q.** And the PBM binding z-score [3]?
**A.** Its PBM binding z-score is -0.212.

**Q.** What about the PBM binding z-score [4] of the same sequence?
**A.** Its PBM binding z-score is 0.444.

**Q.** What about the PBM binding z-score [5] of the same sequence?
**A.** The PBM binding z-score was -0.493.

**Q.** What about the PBM binding z-score [6] of the same sequence?
**A.** The PBM binding z-score was 0.766.

**Q.** And the PBM binding z-score [7]?
**A.** Its PBM binding z-score is -0.54.

**Q.** What about the PBM binding z-score [8] of the same sequence?
**A.** The PBM binding z-score was 1.07.

**Q.** What about the PBM binding z-score [9] of the same sequence?
**A.** Its PBM binding z-score is 2.27.

**Q.** And the PBM binding z-score [10]?
**A.** The PBM binding z-score was 1.58.

**Q.** Which results are given for AATACAGGGTCATCGCAGGCCAGAGTACGCACAG?
**A.** PBM binding z-score [1]: 7.15; PBM binding z-score [2]: 6.19; PBM binding z-score [3]: 2.29; PBM binding z-score [4]: 4.62; PBM binding z-score [5]: 1.25; PBM binding z-score [6]: 5.93; PBM binding z-score [7]: 6.6; PBM binding z-score [8]: 6.2; PBM binding z-score [9]: 2.73; PBM binding z-score [10]: 4.39

**Q.** For AGAATGAGGTTACCAAAGATTAGGGAAACGCTTG, which PBM binding z-score [1] is on record?
**A.** The PBM binding z-score was 1.75.

**Q.** What about the PBM binding z-score [2] of the same sequence?
**A.** Its PBM binding z-score is 4.54.

**Q.** And the PBM binding z-score [3]?
**A.** Its PBM binding z-score is -0.368.

**Q.** And the PBM binding z-score [4]?
**A.** The PBM binding z-score was 1.72.

**Q.** What about the PBM binding z-score [5] of the same sequence?
**A.** Its PBM binding z-score is -0.268.

**Q.** And the PBM binding z-score [6]?
**A.** Its PBM binding z-score is 3.31.

**Q.** What about the PBM binding z-score [7] of the same sequence?
**A.** The PBM binding z-score was 2.43.

**Q.** What about the PBM binding z-score [8] of the same sequence?
**A.** The PBM binding z-score was 2.72.

**Q.** And the PBM binding z-score [9]?
**A.** The PBM binding z-score was 1.12.

**Q.** And the PBM binding z-score [10]?
**A.** The PBM binding z-score was 1.93.

**Q.** What does the source list for CCTTACGGGTCACTGACAGGTTATAGCCTTTGGA?
**A.** PBM binding z-score [1]: 5.57; PBM binding z-score [2]: 4.01; PBM binding z-score [3]: 0.368; PBM binding z-score [4]: 3.43; PBM binding z-score [5]: -0.148; PBM binding z-score [6]: 4.99; PBM binding z-score [7]: 4.28; PBM binding z-score [8]: 4.31; PBM binding z-score [9]: 1.31; PBM binding z-score [10]: 2.99

**Q.** Which results are given for CCAGACAGGTGAGAAGGTAATTCAGCCTCGATTA?
**A.** PBM binding z-score [1]: -0.0604; PBM binding z-score [2]: -0.00281; PBM binding z-score [3]: 0.0932; PBM binding z-score [4]: 0.0559; PBM binding z-score [5]: -0.31; PBM binding z-score [6]: 0.475; PBM binding z-score [7]: 0.379; PBM binding z-score [8]: 0.635; PBM binding z-score [9]: -0.0755; PBM binding z-score [10]: 0.116
